High-throughput results (PubChem)
Most compounds without a hit are left out; they make up all but 7.4% or so of the library.
Rab9 prom act = Rab9 promoter activation; Huh7 Rab9 promoter-luciferase reporter, luminescence, 24 h; Potency, µM (doses to about 9.22 µM), without a hit: top-dose activation, negative = inhibition, actives largely listed as activators; 320,000 compounds, 2.8% hits; AID 485297; also: % of control where 0% means no effect; nearly all actives have a fitted effect of over 60% in size
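Huh7 cells stably carrying Rab9 promoter–luciferase reporter, plated 1500 cells/well, compound added after 2 h and incubated 24 h at 37 °C; luciferase luminescence then read after 10 min with detection reagent.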
p53 reactivation = mutant p53 re-activation in reporter cells | H1299 p53-A138V BP100-luciferase reporter, luminescence, 24 h | Potency, µM (series often up to 92.2 µM), inactives show at the highest dose activity change, positive = activation, most hits filed as activators | AID 504706 | 320,000 compounds, 0.063% hits; also: % of control where 0% means no effect; nearly all actives have a fitted effect of over 45% in size
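H1299 (p53-null), stable ts p53-A138V + BP100-Luc; 1000 cells/well, Opti-MEM/10% FBS; cpd 4 pt, 1:5; 24 h, 37 deg C, 5% CO2; detection reagent 10 min RT; luminescence.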
SMN2 splice enh = SMN2 splice variant enhancement; HEK293 SMN2-luciferase splicing reporter, luminescence, 30-36 h; Potency, µM (top dose mostly 46.1 µM), without a hit: at the top dose activity change, positive = activation, actives largely listed as activators; 210,000 compounds, 2.8% hits; also: % of control where 0% means no effect; nearly all actives have a fitted effect of over 55% in size
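HEK293 cells carry an SMN2 […]–luciferase reporter in which exon 7 inclusion puts luciferase in frame. Cells were plated 10-12 h before compound addition, then incubated 30-36 h at 37C. ONE-Glo luminescence was read; sodium butyrate at 4.5 mM final served as control.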
NPC1 promoter act = activators of NPC1 promoter; Potency, µM (highest dose often 9.22 µM), for the others: top-dose activation, most hits filed as activators; AID 485313; Huh7 NPC1 promoter luciferase reporter, 24 h; 320,000 compounds, 2.4% hits; also: % of control where 0% means no effect; nearly all actives have a fitted effect of over 60% in size
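NPC1 promoter–luciferase Huh7 cells; 24 h compound; luminescence.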
ELG1 genotoxic = inducers of genotoxicity in HEK293T ELG1-luciferase cells | HEK293T ELG1-luciferase reporter, luminescence, 16 h | Potency, µM (doses to about 46 µM), without a hit: at the highest dose activity change, positive = activation, usual class: activators | AID 504466 | 330,000 compounds, 1.3% hits; also: % of control where 0% means no effect; nearly all actives have a fitted effect of over 60% in size
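Luminescence read-out: rising ELG1-luciferase signal, reflecting elevated ELG1 protein under genetic stress, flags genotoxic compounds. Cells were treated for 16 hr at 37 °C before ONE-Glo detection.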
FLuc modulator = counter-screen for miR-21 project: firefly luciferase inhibitors or activators; P08659; purified FLuc, Km substrates, luminescence inhibition; Potency, µM (series often up to 57.5 µM), for inactives: at the top dose activity change, negative = inhibition, usual class: inhibitors; 360,000 compounds, 6.9% hits; AID 588342;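 also: plate controls were vehicle for no effect and reference inhibitor for full effect; nearly all actives have a fitted effect of over 55% in size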
Target sequence (P08659 whole entry, looked up): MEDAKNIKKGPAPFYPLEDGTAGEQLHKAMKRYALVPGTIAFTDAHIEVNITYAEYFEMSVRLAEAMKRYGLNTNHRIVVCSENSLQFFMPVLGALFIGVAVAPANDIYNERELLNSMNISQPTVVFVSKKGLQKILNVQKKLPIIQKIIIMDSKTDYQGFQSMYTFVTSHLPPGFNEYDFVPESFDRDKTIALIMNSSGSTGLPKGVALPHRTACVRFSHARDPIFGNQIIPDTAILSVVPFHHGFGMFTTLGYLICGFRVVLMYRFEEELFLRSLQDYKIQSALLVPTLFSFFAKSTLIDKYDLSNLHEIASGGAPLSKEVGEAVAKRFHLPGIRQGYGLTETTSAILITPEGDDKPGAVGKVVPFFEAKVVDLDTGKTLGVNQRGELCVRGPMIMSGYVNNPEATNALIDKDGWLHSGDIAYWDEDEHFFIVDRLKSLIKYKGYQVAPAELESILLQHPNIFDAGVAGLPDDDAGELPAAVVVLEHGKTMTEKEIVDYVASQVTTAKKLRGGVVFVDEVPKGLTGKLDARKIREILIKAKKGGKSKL
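Purified P. pyralis luciferase (10nM final) with 10uM D-luciferin and 10uM ATP (Km levels) in 50mM Tris acetate pH 7.5, 10mM Mg acetate, 0.01% Tween-20, 0.05% BSA; qHTS 6-point titration, ~60 µM downward; luminescence read.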
Starred values were filed as active, the others as inactive; ? = inconclusive; . = not tested or not shown; [ ] = remark or other dose. Calls follow the shape of the dose curve; as a rule, active = well fitted curve in the direction sought with a large enough effect; inconclusive = small, poorly fitted or top-dose-only effect, or another doubt; inactive = no such curve, though single readings can be large; an effect the other way counts as inactive or inconclusive. Potency is read from the fitted curve at half-maximal effect.

SMILES | Rab9 prom act | p53 reactivation | SMN2 splice enh | NPC1 promoter act | ELG1 genotoxic | FLuc modulator
CC(C)c1ccc(-c2nnn(CC(=O)N3CCCCC3)n2)cc1 | 17% | . | . | 16% | 4% | ?
Cn1c(=O)c(-c2ccc(F)cc2)nc2cncnc21 | . | . | -13% | . | . | .
CN(C)S(=O)(=O)c1ccc(C(=O)Nc2nnc(SCc3ccccc3)s2)cc1 | -1% | 2% | 8% | 2% | 3% | -1%
O=[N+]([O-])c1ccc(COc2ccccc2/C=N/O)cc1 | ? | ? | 16µM* | ? | 13% | ?
CCN(CC)c1nc2ccccc2nc1C(=O)Nc1cc(OC)c(OC)c(OC)c1 | . | . | . | . | . | -5%
CCOC(=O)c1c(NC(=O)CSc2cn(CCNC(=O)c3ccccc3F)c3ccccc23)sc2c1CCC2 | . | . | -4% | . | . | -7%
COc1ccc(-c2cc3ccccc3oc2=O)cc1NC(=S)NC(=O)c1ccc2c(c1)OCCO2 | 2% | 17% | -15% | 15% | ? | ?
CCOc1cccc(C(=O)Nc2cccc(-c3nnc(-c4ccc(C)cc4)o3)c2)c1 | -27% | 12% | -19% | -12% | 9% | 0%
Cn1c(=O)oc2cc(S(=O)(=O)N3CCCC(C(=O)N4CCN(c5cccc(Cl)c5)CC4)C3)ccc21 (stereo not given) | . | . | -20% | . | . | -6%
COc1ccccc1C(=O)Nc1ccc2c3c(cccc13)CC2 | ? | ? | . | ? | 12% | 5.4µM*
CN(C)/C=C/C(=O)Oc1ccc(Cl)cc1Cl | -9% | 15% | 2% | 4% | 2% | ?
CCN(CC)c1nn2c(=O)c(C(=O)NCc3ccc(F)cc3)cnc2s1 | . | . | . | . | . | 6%
C/C(=C\C(=O)c1ccc(C)cc1)Nc1cccc(O)c1 | 0.63µM* | ? | ? | 2.8µM* | ? | 0.85µM*
Cc1ccc(-n2ncc3c(NCCCn4ccnc4)ncnc32)c(C)c1 | -7% | 10% | -25% | 0% | -2% | 0%
COc1c(OC(C)=O)ccc(/C=C/c2ccc3ccccc3n2)c1[N+](=O)[O-] | ? | ? | 22µM* | ? | ? | 1.5µM*
COc1ccc([N+](=O)[O-])cc1C(=O)NCCOc1ccc(Cl)cc1 | -4% | 0% | . | ? | -1% | -10%
COc1ccc(N=[N+]([O-])c2ccc(OC)cc2)cc1 | . | . | 7.1µM* | . | . | .
CC1(C)SC2C(NC(=O)C(NC(=O)N3CCNC3=O)c3ccccc3)C(=O)N2C1C(=O)O (stereo not given) | . | . | 0% | . | . | .
Cc1cccc(N=C2NC(=O)/C(=C/c3cccs3)S2)c1 | -2% | ? | 13% | 8% | -1% | ?
CCC(Oc1ccc(F)cc1)C(=O)Nc1nc2c(s1)CCCC2 (stereo not given) | . | . | . | . | . | 0%
COc1ccc(S(=O)(=O)N2CCC(C(=O)Nc3ccc(Oc4ccccc4)cc3)CC2)cc1 | . | . | -20% | . | . | 7%
C/C(=N/NC(=O)c1ccncc1)c1ccccc1Cl | . | . | 0%[9.22 µM] | . | . | .
COc1ccc(Nc2oc(-c3ccc(OC)cc3)nc2C#N)cc1 | 3.5µM* | 5% | . | ? | ? | 2.4µM*
Clc1ccc(-c2cc(CN3CCCCC3)no2)cc1Cl | 23% | 21% | . | 22% | 10% | 19µM*
COc1cc(OC)cc(C(=O)N[C@H](C(=O)OCC(=O)c2ccc(F)cc2)C(C)C)c1 | 2% | 1% | -1% | -4% | 1% | 11µM*
SMILES | Rab9 prom act | p53 reactivation | SMN2 splice enh | NPC1 promoter act | ELG1 genotoxic | FLuc modulator
Cc1cccc(-c2noc(-c3ccc(Cl)cc3[N+](=O)[O-])n2)c1 | 2.5µM* | ? | ? | 0.71µM* | ? | 1.5µM*
COc1ccc(/C=N/N(c2ccccc2)c2ccccc2)cc1O | -4% | -3% | . | -3% | 4% | ?
Cc1ccc(N2CCN(CCC(=O)O)CC2)cc1 | . | . | 3%[9.22 µM] | . | . | .
CC(C)(C)OC(=O)N/N=C\c1cccnc1 | ? | 19% | . | 21% | -13% | 11µM*
COc1cccc(CNC(=O)c2cccc(Br)c2)c1 | 0% | -5% | -4% | 9% | 0% | -11%
COc1ccccc1N1CCN(/N=C/c2ccc(C(=O)O)cc2)CC1 | 0.71µM* | 1% | . | 1µM* | ? | 2.7µM*
O=C1Nc2ccccc2S/C1=C/NCc1ccccc1Cl | 12% | -2% | 2% | 4% | 1% | 19µM*
CC1CCN(S(=O)(=O)c2ccc3c(c2)N(CC(=O)NC(C)C)C(=O)CO3)CC1 | . | . | . | . | . | 1%
N#C/C(=N\Nc1ccccc1[N+](=O)[O-])C(=N)N1CCCCC1 | 0.28µM* | ? | 3.2µM* | 0.56µM* | ? | 2.4µM*
O=C(Nc1ncccc1Cl)c1cc2ccccc2o1 | 1.6µM* | ? | . | 2µM* | 7.3µM* | 5.4µM*
Cc1ccc(NC(=O)c2oc3ccccc3c2NC(=O)C2CCCO2)cc1C (stereo not given) | 2.5µM* | ? | 13µM* | 2.8µM* | 7% | ?
COc1ccc(NC(=O)c2[nH]c(C)c(C(C)=O)c2C)cc1 | ? | 14% | . | ? | ? | ?
Cc1c(C(=O)NCc2ccccn2)oc2ccc(Br)cc12 | ? | 20% | . | ? | 15% | ?
COc1ccc(-c2csc(Nc3ccccc3)n2)cc1 | 1µM* | 10% | 4µM* | 2.2µM* | 2.1µM* | 3µM*
O=C(NCCc1nc2ccccc2n1Cc1ccccc1F)c1ccc(F)cc1 | . | . | -6% | . | . | 6%
OC1CCN(Cc2ccc(OCc3ccccc3)cc2)CC1 | ? | . | . | 2µM* | ? | 11µM*
O=C(Nc1ccccc1)Nc1ccc(F)cc1F | 4.5µM* | 4% | ? | ? | ? | 12µM*
O=C(CCc1ccccc1)NNC(=O)Nc1ccccc1 | -8% | -1% | 15% | -2% | 1% | 7%
O=C(/C=C/Nc1ccc([N+](=O)[O-])cc1Br)c1cccc2ccccc12 | 1.1µM* | ? | 5.6µM* | 3.2µM* | ? | 2.4µM*
Cc1ccc(C(=O)Nc2ccc3ncccc3c2)cc1 | 0.1µM* | -4% | . | ? | ? | 0.11µM*
CN1CCN(c2ccc(NC(=O)COc3ccccc3)cc2Cl)CC1 | 4µM* | . | . | 4.5µM* | ? | 21µM*
Cc1noc(C)c1COc1ccc(C(=O)Nc2ccccc2)cc1 | -1% | 4% | -23% | 7% | 0% | 2%
